High-throughput results from PubChem.
Shown are actives, neighbours in structure and some others; about 9.5% of the full set was active somewhere.
Pf growth 96h = P. falciparum growth inhibition at 96 hours; Potency, µM (top dose mostly 28.7 µM), actives largely listed as inhibitors; 6.9% of 320,000 active; P. falciparum luciferase reporter growth, 96 h; AID 504834
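Plates of compound plus infected erythrocytes (2% hematocrit, 0.05% parasitemia final) incubate 96 hours, 37 C, 5% CO2. Detection reagent added; reduced luminescence from the parasites' luciferase reporter flags inhibition.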
Pf growth 48h = P. falciparum growth inhibition at 48 hours (one generation). 5.9% of 310,000 active. P. falciparum luciferase growth in erythrocytes, 48 h. Potency, µM (top dose mostly 28.7 µM), actives largely listed as inhibitors
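Erythrocytes infected with P. falciparum carrying an integrated firefly luciferase reporter (2% hematocrit, 0.1% parasitemia final) were exposed to compounds in RPMI 1640 with 0.5% Albumax at 37 C, 5% CO2. Growth inhibition was scored as reduced luminescence.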
NS1 inh = influenza NS1 inhibition | Potency, µM (titrated, usually from 46.1 µM) | 0.4% of 270,000 active | AID 2326; calls by dose curve; also: actives are rising curves; nearly all actives have a fitted effect of over 50% in size
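A cell-based growth assay was used: compounds that relieve NS1-induced slow growth of budding yeast raise OD600. Assay medium was yeast nitrogen base with ammonium sulphate and -URA supplement, pH 6.0, with 2% galactose.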
SARS PLP yeast = SARS-CoV PLP inhibition in yeast. S. cerevisiae expressing SARS-CoV PLpro, growth rescue. Potency, µM (highest dose often 32.9 µM), hits mostly activators. 0.19% of 330,000 active. AID 485353; calls by dose curve; also: nearly all actives have a fitted effect of over 55% in size
RE007 growth inh = less growth of the S. pombe RE007 Vpr strain; 0.21% of 360,000 active; Potency, µM (highest dose often 92.2 µM), most hits filed as inhibitors; S. pombe RE007 Vpr strain, BacTiter-Glo ATP luminescence, 24 h; AID 651644; active = well fitted falling curve with a large enough effect; inconclusive = small, poorly fitted or top-dose-only effect; inactive = no such curve, though single readings can be large or run the other way; also: nearly all actives have a fitted effect of over 50% in size
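Fission yeast RE007 carrying one integrated HIV-1 vpr copy, seeded at OD 0.01 in PMG+AL medium with 23 nL pinned compound. Grown 24 h at 30 degrees; viability read by BacTiter-Glo luminescence after 5 min.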
Hits are given with their value; - = inactive; ? = inconclusive; . = not tested or not shown; [ ] = another dose, or the depositor's remark. Unless noted, calls follow the shape of the dose curve; as a rule, active = well fitted inhibition curve with a large enough effect; inconclusive = small, poorly fitted or top-dose-only effect, or another doubt; inactive = no such curve, though single readings can be large or run the other way.

SMILES	Pf growth 96h	Pf growth 48h	NS1 inh	SARS PLP yeast	RE007 growth inh
CC(C)CN(C(=O)COC(=O)Cc1c[nH]c2ccccc12)c1c(N)n(Cc2ccccc2)c(=O)[nH]c1=O	?	?	.	-	-
Cc1ccc(N=C2NC(=O)/C(=C\c3ccsc3)S2)c(C)c1	-	-	-	-	-
CCOC(=O)N1CCN(C(=O)c2ccc3c(c2)N=C(CC)c2cc(C)ccc2S3)CC1	?	?	-	-	-
CCN(CC)c1nc(N2CCN(C)CC2)nc2ccccc12	-	?	-	-	-
COCC(C)NC(=O)c1cccc([N+](=O)[O-])c1 (stereo not drawn)	-	-	-	-	-
CCCSc1nc2c(c(=O)n(C)c(=O)n2C)n1C	?	-	-	-	.
Cc1cccc2c(N)c3c(nc12)N(C)CC3	-	-	-	-	.
O=C(CCN1C(=O)c2ccccc2C1=O)Nc1ccc(-c2nc3ccccc3s2)cc1	1.3µM	-	-	-	-
CC(=O)c1cn(CCOc2cc(C)ccc2C)c2ccccc12	?	?	-	-	-
CC1Cc2cc(S(=O)(=O)N3CCN(c4ccc(Cl)cc4)CC3)ccc2N1C(=O)C1CC1 (stereo not drawn)	15µM	?	-	-	-
CC1=Nc2cc(C(=O)N3CCCC3)ccc2Sc2ccc(C)cc21	?	9.28µM	-	-	-
O=C(CN1C(=O)c2ccccc2C1=O)N1CCCCC1	-	-	-	-	-
Cc1ccc(S(=O)(=O)N2CC3(C)CN(S(=O)(=O)c4ccc(C)cc4)CC(C)(C2)C3)cc1	.	?	-	-	-
CCOC(=O)c1cc(C#N)c(N2CCN(C(=O)c3cccc(C(F)(F)F)c3)CC2)nc1C(F)(F)F	?	5.9µM	-	-	-
Cc1ccc(CN(C)C(=O)CSc2nnc3n2CCCCC3)c(C)c1	7.38µM	?	.	-	-
CC(=O)Nc1cc[n+](CC(=O)c2ccc(Cl)cc2)cc1	9.3µM	?	-	-	-
O=C(COc1ccc2c3c(c(=O)oc2c1)CCC3)Nc1ccc(CN2CCOCC2)cc1	?	?	-	-	-
Cc1cccc(C)c1NC(=O)CNC(=O)c1ccc2ccccc2n1	?	?	.	-	-
CN(C)CC[C@@](O)(c1ccccc1)c1ccccc1Cl	11µM	?	.	.	.
O=C(N/C(=C\c1ccco1)C(=O)N1CCCC1CO)c1ccccc1 (stereo not drawn)	-	-	-	-	-
CSc1nc(Oc2ccc(F)cc2)c2ccccc2n1	?	-	-	-	-
CCN1C(=O)[C@H]2[C@@H](c3ccc(-c4ccc(C(C)=O)cc4)cc3)N3CCCC[C@@]3(C(=O)OC)[C@H]2C1=O	12µM	?	.	-	-
CCc1ccc(Nc2n[n+](-c3ccccc3)c(-c3c(Cl)cccc3Cl)s2)cc1	?	10.4µM	-	-	-
CC(=O)Nc1ccc(NS(=O)(=O)c2c(Cl)cccc2Cl)cc1	?	-	-	-	-
Cc1nc(Nc2cnc(/C=C/c3cc(C(=O)Nc4cccc(C(F)(F)F)c4)ccc3C)cn2)cc(N2CCNCC2)n1	?	0.74µM	-	-	-
SMILES	Pf growth 96h	Pf growth 48h	NS1 inh	SARS PLP yeast	RE007 growth inh
NCC(O)(c1ccc(Cl)cc1)c1ccc(Cl)cc1	4.7µM	?	-	-	-
COc1ccccc1-c1nnc(NC(=O)C(C)C)s1	-	-	-	-	-
COc1ccccc1N(CC(O)COc1ccccc1)S(=O)(=O)c1ccccc1 (stereo not drawn)	?	?	-	-	-
Nc1ccccc1-n1c(=O)n(Cc2ccccc2F)c(=O)c2[nH]cnc21	-	-	-	-	-
CCN(CC)CCNCc1ccc(-c2ccc(Cl)cc2)o1	12µM	?	-	-	-
COCCNC(=O)C(C#N)c1nc2ccccc2nc1N1CCCCCC1 (stereo not drawn)	-	?	-	-	-
CCN1C(=O)[C@H]2[C@@H](c3ccc(-c4ccc(C(C)=O)cc4)cc3)N3CCC[C@@]3(C(=O)OC)[C@H]2C1=O	?	?	.	-	-
O=C(Nc1ccc(N2CCN(C(=O)c3ccccc3)CC2)cc1)c1ccc(Br)o1	-	?	?	-	-
Cc1ccc(C(=O)Nc2ccc(SC(F)F)cc2)s1	-	-	.	-	-
CCOc1ccc(/C=N/NC(=O)c2cc3c(OC)cc(OC)cc3[nH]2)cc1OC	0.93µM	1.7µM	-	-	-
Cc1cc(-n2c(C)cc(C(=O)COc3ccc(Cl)cc3C(N)=O)c2C)no1	.	.	.	-	-
CCOC(=O)c1cc2c(=O)n3ccccc3nc2n(Cc2ccco2)c1=NC(=O)c1ccccc1OCC	-	?	.	-	-
COc1cc(OC)cc(C(=O)NNC(=O)C2CCCC2)c1	-	-	-	-	-
CN(C)S(=O)(=O)c1ccc(NC(=O)Cn2c(-c3ccccc3)noc2=O)cc1	4.7µM	.	-	-	-
O=C(NC12CC3CC(CC(C3)C1)C2)N1CCN(C(=O)c2ccco2)CC1	-	-	.	-	-
